Conditions in all cases: mRNA level, 48 h; actives raise or lower the signal
Read-out in test [1]: MicroRNA 122 (MIR122), gene 406906
The experiment in a line: LTEA_HepaRG_MIR122: Life Technologies and Expression Analysis (LTEA) Assay for MicroRNA 122 (MIR122) using HepaRG (AID 2283516). Further: the transcript read is the microRNA miR-122. In short, it runs like this: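 HepaRG, 48 h exposure, 8-pt half-log from 100 uM, 0.5% DMSO; TaqMan qRT-PCR; bidirectional fit vs DMSO.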

Read-out in test [2]: matrix metalloproteinase-10 (MMP10), MMP10 (gene 4319)
The experiment in a line: LTEA_HepaRG_MMP10: Life Technologies and Expression Analysis (LTEA) Assay for matrix metalloproteinase-10 (MMP10) using HepaRG (AID 2283517). In short, it runs like this:
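Differentiated HepaRG cells in serum-free induction medium exposed 48 h in duplicate to 8-point half-log series up to 100 uM in 0.5% DMSO. mRNA quantified by qRT-PCR, normalised to ACTB, GAPDH, POLR2A; bidirectional fit versus DMSO.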

Read-out in another test: MYC, MYC (gene 4609)
The test can be described thus: LTEA_HepaRG_MYC: Life Technologies and Expression Analysis (LTEA) Assay for MYC using HepaRG (AID 2283518). In short, it runs like this: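 Expression changes were scored by TaqMan qRT-PCR with ACTB, GAPDH and POLR2A normalization. Cultures in serum-free induction medium received duplicate 8-point concentration series, highest 100 uM, for 48 h; DMSO (0.5%) served as baseline.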

Read-out in test [3]: matrix metalloproteinase-3 (MMP3), MMP3 (gene 4314)
The test can be described thus: LTEA_HepaRG_MMP3: Life Technologies and Expression Analysis (LTEA) Assay for matrix metalloproteinase-3 (MMP3) using HepaRG (AID 2283519). A digest of the protocol:
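HepaRG cells (~100,000/well) in serum-free induction medium were dosed in duplicate for 48 h with an 8-point half-log series from 100 uM, 0.5% DMSO. MMP3 mRNA was quantified by Fluidigm TaqMan qRT-PCR, normalized to three housekeeping genes.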

Read-out in test [4]: Paternally Expressed 10 (PEG10), PEG10 (gene 23089)
The experiment in a line: LTEA_HepaRG_PEG10: Life Technologies and Expression Analysis (LTEA) Assay for Paternally Expressed 10 (PEG10) using HepaRG (AID 2283520).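 On AC50: PEG10 transcript by qRT-PCR normalised to ACTB GAPDH and POLR2A.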 A digest of the protocol:
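Chemicals tested on HepaRG cells for 48 h, highest concentration 100 uM. PEG10 expression assessed by qRT-PCR relative to DMSO control.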

Read-out in test [5]: Nuclear factor NF-kappa-B p105 subunit (Homo sapiens) (UniProt P19838)
The experiment in a line: LTEA_HepaRG_NFKB1: Life Technologies and Expression Analysis (LTEA) Assay for Nuclear Factor Kappa B Subunit 1 (NFKB1) using HepaRG (AID 2283521).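 On outcome: TaqMan qRT-PCR transcript normalised to ACTB GAPDH and POLR2A housekeeping genes.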 A digest of the protocol: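 NFKB1 transcript was measured by TaqMan qRT-PCR on Fluidigm arrays, normalised to three housekeeping genes and fitted in both directions against 0.5% DMSO. HepaRG cells were dosed in duplicate for 48 h in serum-free induction medium, eight half-log steps from 100 uM.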

Read-out in test [6]: Protein phosphatase 2A (PPP2R4), PTPA (gene 5524)
The experiment in a line: LTEA_HepaRG_PPP2R4: Life Technologies and Expression Analysis (LTEA) Assay for Protein phosphatase 2A (PPP2R4) using HepaRG (AID 2283522). In short, it runs like this: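 Gene-expression endpoint in HepaRG hepatic cells: 48 h treatment across eight half-log concentrations up to 100 uM in 0.5% DMSO. PPP2R4 mRNA by qRT-PCR, normalized to three endogenous control genes.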

Read-out in test [7]: Phosphatase and tensin (PTEN), PTEN (gene 5728)
The test can be described thus: LTEA_HepaRG_PTEN: Life Technologies and Expression Analysis (LTEA) Assay for Phosphatase and tensin (PTEN) using HepaRG (AID 2283523). A digest of the protocol:
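HepaRG cells, 48 h after plating, exposed in duplicate for 48 h in serum-free induction medium to 8 half-log concentrations up to 100 uM (0.5% DMSO). PTEN mRNA by qRT-PCR, normalized to ACTB, GAPDH, POLR2A; bidirectional fit versus DMSO.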

Read-out in test [8]: solute carrier (SLC22A1), SLC22A1 (gene 6580)
The test can be described thus: LTEA_HepaRG_SLC22A1: Life Technologies and Expression Analysis (LTEA) Assay for solute carrier (SLC22A1) using HepaRG (AID 2283524). A digest of the protocol:
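Differentiated human HepaRG cells in serum-free induction medium, exposed 48 h in duplicate to 8-point half-log series from 100 µM top in 0.5% DMSO. SLC22A1 mRNA by TaqMan qRT-PCR normalized to ACTB, GAPDH, POLR2A; bidirectional fit versus DMSO.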

Read-out in test [9]: Pyruvate Dehydrogenase Kinase 4 (PDK4), PDK4 (gene 5166)
The experiment in a line: LTEA_HepaRG_PDK4: Life Technologies and Expression Analysis (LTEA) Assay for Pyruvate Dehydrogenase Kinase 4 (PDK4) using HepaRG (AID 2283525). A digest of the protocol:
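HepaRG cells plated 48 h, then switched to serum-free induction medium and exposed in duplicate for 48 h to 8 half-log concentrations from 100 uM in 0.5% DMSO. PDK4 mRNA measured by qRT-PCR, normalized to ACTB, GAPDH and POLR2A; bidirectional fit versus DMSO.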

Calls of active or inactive are those of the source. How the source made its calls: active means hit-call score of the fitted dose curve at least 0.9, where 1 is the maximum; inactive means score below 0.9.

Sequence of Nuclear factor NF-kappa-B p105 subunit (Homo sapiens) (P19838 whole entry, looked up): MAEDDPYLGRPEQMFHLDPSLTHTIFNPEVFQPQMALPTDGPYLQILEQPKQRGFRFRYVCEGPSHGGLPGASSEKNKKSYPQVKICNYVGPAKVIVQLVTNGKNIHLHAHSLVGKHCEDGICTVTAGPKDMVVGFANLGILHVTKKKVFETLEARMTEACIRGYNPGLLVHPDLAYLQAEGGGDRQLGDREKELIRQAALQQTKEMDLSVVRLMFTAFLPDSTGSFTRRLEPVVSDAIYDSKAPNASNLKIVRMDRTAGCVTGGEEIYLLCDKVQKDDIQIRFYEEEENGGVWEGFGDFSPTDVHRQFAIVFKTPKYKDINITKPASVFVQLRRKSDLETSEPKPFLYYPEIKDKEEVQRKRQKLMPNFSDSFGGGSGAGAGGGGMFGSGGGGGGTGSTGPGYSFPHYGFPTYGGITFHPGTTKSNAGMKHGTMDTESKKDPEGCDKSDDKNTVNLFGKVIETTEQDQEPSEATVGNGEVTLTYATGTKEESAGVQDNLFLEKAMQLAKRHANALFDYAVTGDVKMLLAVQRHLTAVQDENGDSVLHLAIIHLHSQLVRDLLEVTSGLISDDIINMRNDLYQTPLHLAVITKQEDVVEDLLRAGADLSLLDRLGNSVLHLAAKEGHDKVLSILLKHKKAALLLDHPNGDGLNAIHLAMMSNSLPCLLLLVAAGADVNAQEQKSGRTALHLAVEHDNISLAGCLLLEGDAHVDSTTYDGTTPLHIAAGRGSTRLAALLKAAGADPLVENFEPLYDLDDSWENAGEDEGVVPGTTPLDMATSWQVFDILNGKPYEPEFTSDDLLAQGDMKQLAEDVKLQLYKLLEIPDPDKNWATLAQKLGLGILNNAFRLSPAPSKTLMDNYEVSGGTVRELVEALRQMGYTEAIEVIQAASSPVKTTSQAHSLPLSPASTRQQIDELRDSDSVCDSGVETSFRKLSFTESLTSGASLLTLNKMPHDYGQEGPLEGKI

As for `CCOP(=S)(OCC)Oc1ccc([N+](=O)[O-])cc1`, the outcome was “inactive” in [1]; “inactive” in [2]; “inactive” with MYC, MYC (gene 4609); “inactive” in test [3]; “inactive” in [4]; “inactive” in test [5]. In addition, the result in [6], in [7], in test [8] and in [9] was inactive.
Consider `CCC(CC)Nc1c([N+](=O)[O-])cc(C)c(C)c1[N+](=O)[O-]`, for which the outcome in [1] is “inactive”; in test [2], “inactive”; with MYC, MYC (gene 4609), “inactive”; in test [3], “inactive”; in test [5] it was “inactive”; in test [6], “inactive”. The molecule was called inactive in [8] and in [9]. Further, the AC50 (commonly the concentration giving half of the maximal activity seen) in test [4] was 50 µM (active).
On to `CCc1cccc(CC)c1N(COC)C(=O)CCl`, for which the outcome in test [1] is “inactive”; in test [2] it was “inactive”; with MYC, MYC (gene 4609), “inactive”; in test [3] it was “inactive”; in test [4], “inactive”; in [5], “inactive”. Moreover, the molecule was called inactive in test [6], in test [7] and in [8]. Besides, the AC50 in test [9] is 28.9 µM (active).
Regarding `CNc1cnn(-c2cccc(C(F)(F)F)c2)c(=O)c1Cl`, the molecule was classed as inactive in test [1], in test [2], in test [3], in [5], in [6] and in test [7]. The result in test [9] was inactive. Further, the AC50 is 19.6 µM (active) in the test with MYC, MYC (gene 4609); 32 µM (active) in test [4]; 50 µM (active) in test [8].
With `COc1ccc(C(=CC(=O)N2CCOCC2)c2ccc(Cl)cc2)cc1OC`, the outcome in test [1] is “inactive”; in [2], “inactive”; with MYC, MYC (gene 4609), “inactive”; in test [3], “inactive”; in [5], “inactive”; in [6], “inactive”. Besides, the molecule was called inactive in test [8] and in [9]. The AC50 in [4] is 4.02 µM (active).
Turning to `CCOP(=S)(Oc1cnc(C(C)(C)C)nc1)OC(C)C` (stereo not given), the outcome in [1] is “inactive”; in test [2], “inactive”; with MYC, MYC (gene 4609), “inactive”; in [3], “inactive”; in test [5], “inactive”; in [6], “inactive”. Moreover, the call in [8] was inactive. Also, the values for the AC50 in test [4] and in [9] were 13.3 µM (active) and 1.35 µM (active), respectively.
`CCC(=NOC/C=C/Cl)C1=C(O)CC(C2CCOCC2)CC1=O` (stereo not given): the outcome in [1] is “inactive”; in test [2], “inactive”; with MYC, MYC (gene 4609) it was “inactive”; in test [3] it was “inactive”; in [4], “inactive”; in test [5], “inactive”. Besides, the call in [6], in [7], in test [8] and in test [9] was inactive.
In the case of `CN(C)NC(=O)CCC(=O)O`, the outcome is “inactive” in test [1]; “inactive” in test [2]; “inactive” with MYC, MYC (gene 4609); “inactive” in [3]; “inactive” in test [4]; “inactive” in test [5]. Further, the molecule was classed as inactive in [6], in test [7], in [8] and in [9].
Regarding `CCOP(=S)(OCC)OC(Cl)C(Cl)(Cl)Cl` (stereo not given), the outcome in test [1] was “inactive”; in test [2] it was “inactive”; in the test with MYC, MYC (gene 4609) it was “inactive”; in test [3], “inactive”; in test [4], “inactive”; in [5] it was “inactive”. In addition, the molecule was classed as inactive in [6], in test [8] and in test [9].
Regarding `CC1(C(=O)Nc2ccc(O)c(Cl)c2Cl)CCCCC1`, the outcome is “inactive” in test [1]; “inactive” in test [2]; “inactive” with MYC, MYC (gene 4609); “inactive” in [3]; “inactive” in test [4]; “inactive” in [5]. In addition, the molecule was called inactive in test [6], in test [7], in test [8] and in test [9].
Turning to `CC(=NC#N)N(C)Cc1ccc(Cl)nc1`, the outcome in test [1] was “inactive”; in [2] it was “inactive”; with MYC, MYC (gene 4609) it was “inactive”; in test [3] it was “inactive”; in test [4], “inactive”; in test [5], “inactive”. Besides, the molecule was called inactive in test [6], in test [7], in test [8] and in test [9].
Take `C=C(C)[C@H]1Cc2c(ccc3c2O[C@@H]2COc4cc(OC)c(OC)cc4[C@@H]2C3=O)O1`: the AC50 is 1.32 µM (active) in [1]; 17.7 µM (active) in test [2]; 6.64 µM (active) with MYC, MYC (gene 4609); 14.3 µM (active) in test [3]; 0.173 µM (active) in test [4]; 50 µM (active) in test [6]. For the same molecule, the AC50 in [8] was 1.95 µM (active); in test [9], 13.2 µM (active). Further, the result in test [5] and in [7] was inactive.
`CCCCOC(=O)c1ccccc1C(=O)O`: the outcome is “inactive” in test [1]; “inactive” in test [2]; “inactive” in the test with MYC, MYC (gene 4609); “inactive” in test [3]; “inactive” in test [4]; “inactive” in test [5]. The molecule was called inactive in [6], in test [7], in test [8] and in test [9].
Take `Nc1c(Cl)cc([N+](=O)[O-])cc1Cl`: the concentration at half-maximal activity (AC50) in test [1] is 50 µM (active); in the test with MYC, MYC (gene 4609), 12.3 µM (active); in [4], 36.7 µM (active); in test [5] it was 12.2 µM (active); in test [6] it was 50 µM (active); in [7], 4.24 µM (active). Moreover, the AC50 in [8] was 60.8 µM (active); in test [9], 50 µM (active). Also, the outcome in [2] and in test [3] was inactive.
As for `FC(F)C(F)(F)OCC(Cn1cncn1)c1ccc(Cl)cc1Cl` (stereo not given), the AC50 was 59.2 µM (active) in test [1]; 49.8 µM (active) in [2]; 37.3 µM (active) with MYC, MYC (gene 4609); 66.9 µM (active) in [3]; 90.4 µM (active) in test [6]; 19.7 µM (active) in [8]. For the same molecule, the AC50 in test [9] is 12 µM (active). The outcome in test [4], in [5] and in [7] was inactive.
Regarding `Nc1nc(N)nc(NC2CC2)n1`, the outcome in test [1] was “inactive”; in test [2], “inactive”; with MYC, MYC (gene 4609) it was “inactive”; in test [3] it was “inactive”; in test [4] it was “inactive”; in test [5], “inactive”. For the same molecule, the outcome in test [6], in test [8] and in test [9] was inactive.

(Values after PubChem BioAssay (EPA / NIEHS).)
